In all, about 53,000 sequences went through this assay and about 3,700 (7%) were called active. Only a selection was taken, and actives are over-represented in it overall. Values without a mark were called inactive.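 Rule for the calls: active = gene knockdowns whose robust z-score for IL-1 alpha signal is at least 2 or at most -2, so actives lie on both sides; inactive = the rest.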

This assay in a line: Components of the Cytosolic LPS Sensing Pathway: Gene Identification via Genome-wide siRNA Screen.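 Note: robust z of the log signal after scaling to non-targeting control siRNA wells of the plate.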 The settings on record: RAW264.7 macrophages, IL-1a HTRF, actives lie on both sides, screened at 100 nM (by protocol), cells primed 5 h with Pam3CSK4 first. Put shortly: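 Cells (RAW264.7, 1×10^4 per well) were transfected with siRNA at 100 nM and cultured 48h at 37 degrees C. Pam3CSK4 was added for 5 hours; LipidA transfection followed for 24 hour. IL-1a was then measured by HTRF.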
(In general: Time-resolved FRET reads energy transfer from a long-lived donor to a nearby acceptor.)
Take GGGUUCAAGAGAUGGGAAUTT against Efna5: the z-score was 0.453. In the case of GCUUUGGUUGCUAACCCAATT against Slc45a2 it was 0.407; in that of CCAGAGUUUUAUAACGGAATT against Olfr1229, 0.601; in that of GGGCAAUUAGUAAAGGCUATT against Eif2s3x, 2.02 (active). With GUAUAGUGUAUCUCAUCAUTT against Olfr1107, the z-score was 1.56.

Take GCUGAAAUAUGUGAGAGCATT against Sdcbp: the z-score is 0.016. Consider GGGAACCAGUACAAUUACATT against Glt8d1, for which the z-score was -0.755.

In the case of GGACACAGAUAGAAAUACUTT against Glo1, the z-score is 2.73 (active).

CCAAUUACCUGAAUAAAGCTT against Epb41l5: the z-score is 1.19. In the case of GGCAGUGGAGUGUAUGGAUTT against Popdc2 it was -0.531; in that of GCUCUUCCGAUUAAUGCAGTT against Gabra6, 2.87 (active). For GCUUUCAGCUAUUGGACCCTT against Kl, the z-score was 0.0919.

Turning to GCACAACUCAGAAGUAAUUTT against Ghr, the z-score is 0.271.

GGUUAUGUCGCUAAGGAAATT against Tmem50a: the z-score is -0.392. To CCUCAUGCUAGCCUCAUGATT against Actg1 belongs -0.214; to “GAGCAUCUGUGUAGAAGUGTT against Thrsp”, 0.786; to CCCUGAAGUUUAUGCAACATT against Ttyh2, -3.02 (active). As to CCAUGUGUAAAGGGAGAAATT against Nxph2, the z-score is 0.893. To GCCAAUUUGAAGGUUUUCATT against Tlr8 belongs 1.58; to CCCAAAAGUUUUUACAGCUTT against Ttpa, 0.0745. As for CAGUUUUUGGUCUCUAUCUTT against Olfr113, the z-score was 2.27 (active).

For GGGAAAAUGGCUUAACCGUTT against Siglecg, the z-score was 0.703.

For GCUUGCUGACCUGAAGUGATT against Krt17, the z-score was 0.262.

As to GCUGAAGGAUCCCAUUAGATT against Cbx2, the z-score was -1.68. On to GGCCUGUUUUGAAGUAGAATT against B630019K06Rik, for which the z-score was 0.352. In the case of GGUGUACCAGAAUGAGAAGTT against Akr1b3, the z-score was 0.611.

GGAGGAAUUCAUUAGAAACTT against Psmc1: the z-score was -2.04 (active). In the case of GCUGCUAAUAUCAAUAACGTT against Prf1 it was -0.809; in that of GGCAGCCCUCAAGUUAAUCTT against Zfp612, -0.552; in that of GCCACUAAGAAUCAGACAUTT against Ryr1, -0.382.
